Only some compounds are listed: those with a hit (about 3.5% of all), similar ones and a draw of the others.
MITF primary = inhibitors of human MITF | O75030 | actives 0.91% (n = 650,000) | AID 1259374 | AlphaScreen MITF homodimerization, bead proximity signal | inhibition, % at 2.6 µM; in the data active = inhibition above about 50%;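 also: 0% = vehicle wells with protein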
TEAD-YAP block = TEAD-YAP interaction inhibition. actives 1.4% (n = 640,000). AID 1259422. inhibition, % at 9.12 µM. HEK-TIYL cells, TEAD-Gal4/YAP UAS-luciferase luminescence; in the data active = inhibition above about 32%;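 also: 0% = median of test compound wells and 100% = reference inhibitor wells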
FBW7 act = human FBW7 E3 ligase activation, primary screen | Q969H0 | AlphaScreen FBW7–phospho-cyclin E peptide binding, activator screen | normalized activity (activation), % at 26.1 µM | actives 0.13% (n = 650,000) | AID 1259310; in the data active = normalized activity above about 1.9%;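 also: purified mutant Fbw7 with reduced substrate affinity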
Target sequence (Q969H0 whole entry, looked up): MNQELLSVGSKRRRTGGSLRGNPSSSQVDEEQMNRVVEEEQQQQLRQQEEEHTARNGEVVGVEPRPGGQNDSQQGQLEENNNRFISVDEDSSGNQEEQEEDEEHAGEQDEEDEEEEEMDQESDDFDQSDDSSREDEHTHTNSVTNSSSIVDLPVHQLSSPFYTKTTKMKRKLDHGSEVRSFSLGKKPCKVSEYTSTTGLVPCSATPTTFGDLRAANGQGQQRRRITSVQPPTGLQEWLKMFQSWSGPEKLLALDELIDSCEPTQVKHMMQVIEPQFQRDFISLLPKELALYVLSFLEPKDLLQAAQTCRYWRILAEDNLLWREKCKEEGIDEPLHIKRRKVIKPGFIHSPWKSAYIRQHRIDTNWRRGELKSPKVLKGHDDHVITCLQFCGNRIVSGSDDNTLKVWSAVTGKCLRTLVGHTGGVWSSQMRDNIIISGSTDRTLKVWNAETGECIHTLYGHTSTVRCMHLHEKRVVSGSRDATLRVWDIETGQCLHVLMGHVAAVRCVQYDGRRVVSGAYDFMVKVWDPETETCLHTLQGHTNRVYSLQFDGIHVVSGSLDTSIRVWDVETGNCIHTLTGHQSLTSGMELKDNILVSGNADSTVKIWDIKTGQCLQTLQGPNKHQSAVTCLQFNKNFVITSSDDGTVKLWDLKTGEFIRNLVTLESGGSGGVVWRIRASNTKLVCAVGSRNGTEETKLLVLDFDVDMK
GPR151 activ = activators of human GPR151; actives 1% (n = 650,000); AID 1508602; Q8TDV0; PathHunter beta-arrestin GPR151 cells, luminescence; activation, % at 11.2 µM; in the data active = activation above about 4.9%;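 also: 0% = median of compound wells and 100% = cells with positive control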
An asterisk follows results filed as active.

SMILES	MITF primary	TEAD-YAP block	FBW7 act	GPR151 activ
Cc1cc(C(=O)COC(=O)c2cccc(N(C)C)c2)c(C)n1CC1CCCO1 (centres undefined)	20	38*	0	0
CC(C)n1cnc2c(NC3CCN(Cc4ccccc4)CC3)nc(-c3ccc(C(N)=O)cc3)nc21	-8	92*	0	-2
COCC(=O)NC(c1nnc2n1CCN(Cc1cccc(OCCO)c1)CC2)C(C)C (centres undefined)	-3	11	0	0
CCOC(=O)C1CCCN(Cc2ccc(OC)c(OC)c2OC)C1 (centres undefined)	33	-2	0	1
Cc1nc(C)c(C(=O)NC(C)c2cnn(-c3ccccc3C)c2C)s1 (centres undefined)	1	54*	0	2
Fc1cccc(CN2CCC(N3CCCCC3)CC2)c1	-8	4	0	-1
Cc1ccc(CS(=O)(=O)CC2Nc3ccc(C(=O)N4CCN(c5cccc(C(F)(F)F)c5)CC4)cc3NC2=O)cc1 (centres undefined)	-1	0	0	0
c1ccc(Oc2ccc(Nc3nc(N4CCOCC4)nc4c3ncn4-c3ccsc3)cc2)cc1	6	-6	0	0
O=C(Nc1ccc(Cl)cc1)C1c2cccc[n+]2CC(=O)N1c1ccc(O)cc1 (centres undefined)	-1	-2	0	1
Fc1cccc(CN2CCCNCC2)c1	-9	-3	0	0
Cc1ccsc1C(=O)OCC(=O)c1cc(C)n(C)c1C	3	66*	0	-6
Cc1[nH]n(-c2ccccc2)c(=O)c1/C=N/Nc1nnc(C)c(=O)[nH]1	101*	15	0	0
CCN(CC)c1ccc(/C=N/Nc2ccccc2[N+](=O)[O-])c(O)c1	2	40*	0	1
Oc1cccc2ccc(/C=C/c3ccc4c(c3)OCO4)nc12	6	80*	0	-5
O=C(O)CCN1C(=O)CSC1=S	6	10	0	1
CC(C)COc1ccc(C(=O)NCCCCCC(=O)O)cc1	-9	47*	0	1
COC(=O)c1ccc(N/C=C/C(=O)c2cccs2)cc1	-8	53*	0	-5
COC(=O)C(NC(=O)c1ccccc1)(Nc1sc2c(c1C#N)CCC(C(C)(C)C)C2)C(F)(F)F (centres undefined)	9	2	0	1
COc1cccc(/C=N/NC(=O)c2cccnc2)c1O	71*	23	0	0
COc1cccc(OC)c1C(=O)N1CCCCCC1	-2	1	0	2
N#Cc1ccsc1NC(=O)COC(=O)CNS(=O)(=O)c1ccc2ccccc2c1	8	-11	0	-1
CCc1cc(-c2oncc2-c2ccc(Br)cc2)c(O)cc1OC	-3	55*	0	0
Cc1ccc(C)c(N2CCN(CC(=O)Nc3nccs3)CC2)c1	16	6	0	1
COc1ccc(OC)c(NC(=O)c2c(Cl)nc(Cl)c(Cl)c2Cl)c1	-5	64*	0	-1
CS(=O)(=O)N(Cc1ccco1)C1CCN(CCc2cccs2)CC1	4	5	0	0
SMILES	MITF primary	TEAD-YAP block	FBW7 act	GPR151 activ
Cc1ccc(C(=O)Nc2ccc(S(=O)(=O)N3CCCCC3c3cccnc3)cc2)cc1 (centres undefined)	-17	12	0	-1
CCOc1cccc(/C=N\NC(=O)c2cccnc2)c1O	59*	31	-1	-1
CCCOC(=O)CSC1=C(C#N)C(c2ccccc2)CC(=O)N1 (centres undefined)	7	57*	0	1
CCC(Nc1ccc(Br)cc1)C(=O)N/N=C/c1cc([N+](=O)[O-])ccc1O (centres undefined)	19	43*	0	2
Cc1cc(=O)[nH]c(Nc2nc3ccccc3o2)n1	5	-32	0	-1
CCOC(=O)N1CCN(C(=O)C2CCN(Cc3cccc(OC)c3O)CC2)CC1	55*	-6	0	-1
CC(C)(C)C1CCc2c(sc(NC(=O)c3ccccc3)c2C(=O)O)C1 (centres undefined)	9	91*	0	1
O=c1c(CN2CCSCC2)coc2ccccc12	14	3	1	0
NCc1ccc(C(=O)NC(c2ccc(Cl)cc2)c2nc3ccc(-c4cn[nH]c4)cc3c(=O)[nH]2)cc1 (centres undefined)	21	3	0	-2
Cc1ccc(NC(=O)CN(C)C(=O)COc2ccc(C#N)cc2)cc1	8	4	0	0
FC(F)(F)Oc1ccc(Nc2nccc(NCCCN3CCOCC3)n2)cc1	12	6	0	0
CN(C)CCN(C)c1nc([C@H](N)Cc2cccc(F)c2)nc2ccc(-c3cn[nH]c3)cc12	30	-1	2.7*	0
Cc1ccc(C)c(OCCCN2CCOCC2)c1	10	2	0	1
Cc1cc(C)c(N(C(=O)CCl)C(=O)C2CCCN2C(=O)CCl)c(C)c1 (centres undefined)	4	32*	0	1
CCCN1C(=O)c2ccc(C(=O)Nc3ccc(Br)cc3C(=O)O)cc2C1=O	-2	-5	0	0
O=C(NCCSc1nnnn1-c1ccccc1)Nc1ccccc1	-7	9	0	1
Cc1cc(C)nc(-c2cccc3c2OC(CNC(=O)C(C)n2nc(C)cc2C)C3)n1 (centres undefined)	10	-2	0	-1
O=C(NCCO)c1cccc(-c2cnc3c(Nc4ccc(F)c(Cl)c4)nccn23)c1	10	74*	0	-4
CCc1cc(=O)[nH]c(-n2nc(C)cc2NC(=O)CC2CCCC2)n1	32	58*	0	-2
COc1cc(CNC2CCN(Cc3ccccc3)CC2)cc(OC)c1	6	10	0	0
CCOc1cc([N+](=O)[O-])cc(/C=N/NC(=O)COc2cccc(C)c2C)c1O	66*	-3	0	0
COc1ccccc1-c1nnc(SCc2nc3ccccc3[nH]2)n1C	7	7	0	0
COc1ccc(COC(=O)c2c(SC)nsc2SC)cc1	1	38*	0	-2
Cc1ccc(-c2ccc(C(=O)NCCc3ccccn3)c(NCC3CC3)n2)cc1	13	-12	0	0
COc1ccccc1Oc1nc2c(c(=O)n(C)c(=O)n2C)n1Cc1ccccc1	9	6	0	1
FC(F)(F)c1cccc(CNc2nc(NCc3cccnc3)nc3c2ncn3-c2ccsc2)c1	1	56*	0	1
Cc1ncn(-c2ccc(Nc3nccc(-c4cncc(N5CCC(O)CC5)c4)n3)cc2)n1	5	74*	0	0
